Assay outcomes as filed in PubChem BioAssay.
CtBP-E1A inh: inhibitors of CtBP/E1A interaction. hit rate 0.49% among 340,000. AlphaScreen GST-E1A/His-CtBP binding, 1536-well; hits give low values. AID 651724. activity change, % (no concentration beside the values); in the data active = activity change below about -65%; inconclusive = mostly about -30% to -63%
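In 5 uL wells, 23 nL compound meets equimolar GST-E1A and His-CtBP (5X stock 125 nM each) for 2 h, 37 °C. Beads (5X, 50 ug/mL) then 1 h, 37 °C, dark.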
uPA surface inh: cell surface uPA generation inhibition | cell surface uPA generation assay, qHTS | hit rate 0.31% among 330,000 | Potency, µM (titrated, usually from 38.3 µM), usual class: inhibitors | AID 540303; active = well fitted inhibition curve with a large enough effect; inconclusive = small, poorly fitted or top-dose-only effect; inactive = no such curve, though single readings can be large or run the other way; tested in mouse RAW 264.7 cells; note: nearly all actives have a fitted effect of over 55% in size
Eya2 phos inh: Eya2 (human) phosphatase inhibition | O00167 | hit rate 0.006% among 330,000 | recombinant Eya2, OMFP fluorescence dephosphorylation (OMFP is methylfluorescein phosphate) | Potency, µM (series often up to 76.9 µM), usual class: inhibitors
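Eya2 protein (added as 0.2 uM solution) was preincubated with compound for 10 min at ambient temperature in 50 mM HEPES pH 7.5, 50 mM NaCl, 5 uM MgCl2, 0.05% BSA, 1 mM DTT. OMFP (added at 50 uM) then reacted 10 min; fluorescence read at 485/525 nm.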
Six1-Eya2 inh: inhibitors of human Six1/Eya2 interaction. AlphaScreen GST-Six1/His-Eya2 binding, biochemical; hits give low values. hit rate 0.56% among 360,000. Q15475+O00167. AID 651725. activity change, % (no concentration beside the values); in the data active = activity change below about -65%; inconclusive = mostly about -30% to -63%
Target sequence (O00167 whole entry, looked up): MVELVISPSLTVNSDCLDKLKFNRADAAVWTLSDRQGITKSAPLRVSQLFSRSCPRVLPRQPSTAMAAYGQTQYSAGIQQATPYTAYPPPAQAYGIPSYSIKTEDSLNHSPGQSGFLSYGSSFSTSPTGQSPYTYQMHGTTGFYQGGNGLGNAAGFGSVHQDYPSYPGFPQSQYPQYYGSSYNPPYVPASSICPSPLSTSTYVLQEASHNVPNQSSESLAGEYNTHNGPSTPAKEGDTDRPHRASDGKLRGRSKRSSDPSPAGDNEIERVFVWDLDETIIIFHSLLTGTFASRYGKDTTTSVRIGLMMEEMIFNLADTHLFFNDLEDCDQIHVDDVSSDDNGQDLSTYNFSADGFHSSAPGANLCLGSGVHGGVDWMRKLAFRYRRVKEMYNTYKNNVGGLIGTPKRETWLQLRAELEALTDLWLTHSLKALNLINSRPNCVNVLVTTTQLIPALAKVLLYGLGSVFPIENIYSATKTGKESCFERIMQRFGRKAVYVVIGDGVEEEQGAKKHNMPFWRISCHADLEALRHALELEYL
Target sequence (Q15475 whole entry, looked up): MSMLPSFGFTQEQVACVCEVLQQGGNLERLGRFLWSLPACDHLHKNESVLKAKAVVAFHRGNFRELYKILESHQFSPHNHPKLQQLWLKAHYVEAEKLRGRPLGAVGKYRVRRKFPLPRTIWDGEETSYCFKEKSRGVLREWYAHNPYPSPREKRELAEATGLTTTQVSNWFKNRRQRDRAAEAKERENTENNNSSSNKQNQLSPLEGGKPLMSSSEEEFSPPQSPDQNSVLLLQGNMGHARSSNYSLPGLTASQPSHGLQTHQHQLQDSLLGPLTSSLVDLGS
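AlphaScreen luminescence read after one hour at 37 °C in darkness. Pin-transferred compounds met GST-Six1 and His-Eya2 protein (5X stock 250 nM/500 nM) plus glutathione donor and Ni-chelate acceptor beads (5X, 50 ug/mL).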
USP2a block: blocks human ubiquitin-specific protease USP2a; O75604; USP2 core, Ub-CHOP2 coupled fluorogenic reporter, 485/531; Potency, µM (series often up to 38.3 µM), hits mostly inhibitors; hit rate 0.01% among 330,000; AID 463254
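USP2 core (10nM final) preincubated 30min RT with compound in 20mM Tris-HCl pH 8.0, 2mM CaCl2, 2mM beta-mercaptoethanol, 0.05% CHAPS; 25nM Ub-CHOP2 plus 25nM reporter substrate added, fluorescence (Ex485/Em531) read after 60min.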
L3MBTL1 inh: blocks human L3MBTL1 | Q9Y468 | AlphaScreen L3MBTL1–H3K9me1 peptide binding | Potency, µM (titrated, usually from 57.1 µM), usual class: inhibitors | hit rate 0.66% among 230,000 | AID 485360; note: nearly all actives have a fitted effect of over 60% in size
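AlphaScreen assay: L3MBTL1 (50 nM final) was preincubated 30 min at room temperature with biotinylated H3(1-15)K9me1 peptide (75 nM final), then 30 min with library compounds; streptavidin donor and nickel chelate acceptor beads (10 ug/mL final) added, 30 min dark.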
A number is an active result; . = inactive; ? = inconclusive; / = no result given. Shown are actives, neighbours in structure and some others; about 1.2% of the full set was active somewhere. Unless noted, calls come from the whole dose curve; as a rule, active = well fitted curve in the direction sought with a large enough effect; inconclusive = small, poorly fitted or top-dose-only effect, or another doubt; inactive = no such curve, though single readings can be large; an effect the other way counts as inactive or inconclusive.

SMILES	CtBP-E1A inh	uPA surface inh	Eya2 phos inh	Six1-Eya2 inh	USP2a block	L3MBTL1 inh
O=C(O)C(O)c1ccccc1 (centres undefined)	.	.	.	.	.	.
COc1cc(/C=C/C(=O)OCC(=O)NC(=O)NC2CCCCC2)ccc1OC(F)F	.	.	.	.	.	/
O=C(CCC(=O)Nc1cccc(Cl)c1)N/N=C/c1cc([N+](=O)[O-])ccc1O	.	.	.	?	.	/
COC(=O)CN(Cc1ccco1)S(=O)(=O)c1ccccc1	.	.	.	.	.	.
COCCn1c(-c2ccccc2)cnc1N	?	.	.	-88	.	.
O=C(Nc1cccc(NC(=O)c2cc([N+](=O)[O-])ccc2Cl)n1)c1cc([N+](=O)[O-])ccc1Cl	/	8.91µM	/	.	/	/
C[C@@H](C(=O)Nc1nc(-c2ccccn2)cs1)N1C(=O)C2CCCCC2C1=O (some centres undefined)	-90	.	.	-90	.	/
O=C(O)Cn1cc(CN2CCOCC2)c2ccccc21	/	.	.	.	.	.
COc1ccccc1CNC(=O)C1(C)CCN1Cc1ccc(OC(F)(F)F)cc1 (centres undefined)	.	/	/	.	/	/
CC(C)(C)C(=O)Cn1ncc(Cl)c(Cl)c1=O	/	?	.	.	.	.
CN(C)c1ccc(NC(=O)CC(NCc2ccccn2)C(=O)O)cc1 (centres undefined)	.	.	.	-92	.	13µM
O=C(N/N=C/c1ccc(OC(=O)c2ccccc2Cl)cc1)c1cc(O)cc(O)c1	-74	.	.	-68	.	/
Cc1ccc(C(=O)NC2CCS(=O)(=O)C2)cc1S(=O)(=O)N1CCCC1 (centres undefined)	.	.	.	.	.	/
Oc1c(I)cc(Cl)c2cccnc12	-95	.	.	-95	.	?
CCN(CC)CCNc1cccc2sc3ccccc3c(=O)c12	.	/	/	.	/	/
O=C(N/N=C/c1ccc([N+](=O)[O-])o1)c1ccncc1	.	.	?	.	.	.
C=CCN1C(=O)c2ccc(C(=O)NCCOc3ccccc3F)cc2C1=O	.	.	.	.	.	.
O=C1CNC(=S)N1CCc1ccc(O)c(O)c1	.	.	.	.	.	/
Cc1cc(OCC(=O)Nc2ccncc2)ccc1[N+](=O)[O-]	.	.	.	.	.	.
O=C(NNC(=S)NCc1ccccc1)c1ccc(Br)o1	.	2.8µM	.	.	.	.
Cc1ccc(S(=O)(=O)N2CCCCC2CCNC(=O)C(=O)NCCc2ccco2)cc1 (centres undefined)	.	1µM	.	.	.	.
Cc1ncc(CO)c(/C=N/NC(=S)Nc2ccc(F)cc2)c1O	-86	.	.	-90	.	14µM
CCN(CC)c1ccc2nc3c4ccccc4c(=O)cc-3oc2c1	.	.	.	.	.	/
C[C@]1(O)CC(=O)C=C[C@H]1Nc1ccccc1	.	8.9µM	/	?	/	/
COc1ccccc1-c1cc(C(F)(F)F)c(C#N)c(=O)[nH]1	.	.	.	.	.	.
SMILES	CtBP-E1A inh	uPA surface inh	Eya2 phos inh	Six1-Eya2 inh	USP2a block	L3MBTL1 inh
C=CCN(CC=C)C(=O)CCc1nnc(CCc2c[nH]c3ccccc23)o1	/	.	.	.	.	.
COc1cc(NC(=O)c2cccc(C)c2)c(OC)cc1NC(=O)CN1CCOCC1	/	.	.	.	.	.
O=C(O)c1cccc(Nc2nc(-c3cc4ccccc4oc3=O)cs2)c1	-78.6	.	.	-78.2	.	.
COc1ccc(N2CCN(C(=S)Nc3cc(C)ccc3C)CC2)cc1	.	.	.	.	.	.
O=C(NNC(=O)C1CCN(c2ncccn2)CC1)c1ccc(F)cc1	.	.	.	.	.	/
COC(=O)C1=C(C)N(c2ccccc2)/C(=C/c2ccco2)C1=O	.	.	.	.	.	.
CCc1c(C)c2ccc(OCC(=O)NCC3CCC(C(=O)O)CC3)cc2oc1=O (centres undefined)	.	.	.	.	.	/
O=C(Oc1c(CN2CCOCC2)cc(Cl)c2cccnc12)c1ccccc1	-78	.	.	?	.	/
Cc1ccc(OCCN2C(=O)C(=O)c3cc(C)ccc32)cc1	.	?	.	.	.	.
CCOC(=O)c1oc2c(c1C)/C(=N/O)CCC2	.	.	.	-83	.	.
O=c1c2cc(F)ccc2sn1-c1ccc(F)cc1	.	.	.	.	.	.
O=C(Cn1ccc2cc(S(=O)(=O)N3CCCCC3)ccc21)NCc1ccccc1F	.	.	.	.	.	/
COc1ccc(C(=O)/C(C#N)=N/Nc2ccc([N+](=O)[O-])cc2)cc1	/	1µM	.	.	.	.
CSc1nnc(C)c(/C=C/Nc2ccc(C)cc2)n1	-67	.	.	.	.	.
O=Cc1ccc(OC(=O)c2cccnc2)cc1	.	.	.	-65	.	.
Cn1c(-c2ccccc2)cnc1N	?	.	.	?	.	.
COc1ccc(C2(c3ccc(OC)cc3)NC(=O)N(CC(=O)NCC(C)c3ccccc3)C2=O)cc1 (centres undefined)	.	.	.	.	.	.
O=c1[nH]c(SCc2ccc(OC(F)(F)F)cc2)nc2c1CCC2	.	/	/	.	/	/
O=C1C=CC(=O)c2c(O)c(CO)c(CO)c(O)c21	.	.	/	-70	/	/
Cn1c2ccccc2c(=O)c2cc(C#CC3(O)CCCCC3)ccc21	.	1.3µM	.	.	.	.
NC1=NC2(CCCCC2)N=C(Nc2ccc(F)cc2F)N1	.	.	.	.	.	.
CCc1ccc2c(c1)C(=O)C[C@]1(CCC[C@H](C)C1)O2	.	.	.	.	.	.
O=C(Cn1cc(C(F)(F)F)cc(Cl)c1=O)Nc1ccc(N2CCOCC2)cc1	.	.	.	.	.	.
CCc1ccc(-c2cc(C)no2)cc1S(=O)(=O)N1CCN(c2ccccc2)CC1	.	.	.	.	.	/
O=C(COc1ccccc1)N/N=C/c1sc(=O)n(Cc2cccc(C(=O)O)c2)c1Cl	.	.	.	.	.	.
COc1ccc(-c2nc3c4ccccc4ccn3c2CN2CCOCC2)cc1OC	/	.	.	.	.	.
CN(C)c1ccc(N=Nc2ccccc2Br)cc1	-90	?	.	-87	.	/
